Laboratory results: publication PMC4336329 (PLoS ONE, 2015)
The campaign covered roughly 310,000 compounds. About 2,200 (0.71%) showed an effect of 50% or more. The effect is printed as a negative number. The list comes from a sample in which strong results are over-represented; it also holds similar structures and randomly drawn compounds.

Target: human ether-à-go-go-related gene (hERG) potassium channel (human, UniProt Q12809)
Assay: primary screen, population patch clamp on CHO cells stably expressing hERG; higher = less effect of the substance

Sequence of human ether-à-go-go-related gene (hERG) potassium channel (Q12809 whole entry, looked up): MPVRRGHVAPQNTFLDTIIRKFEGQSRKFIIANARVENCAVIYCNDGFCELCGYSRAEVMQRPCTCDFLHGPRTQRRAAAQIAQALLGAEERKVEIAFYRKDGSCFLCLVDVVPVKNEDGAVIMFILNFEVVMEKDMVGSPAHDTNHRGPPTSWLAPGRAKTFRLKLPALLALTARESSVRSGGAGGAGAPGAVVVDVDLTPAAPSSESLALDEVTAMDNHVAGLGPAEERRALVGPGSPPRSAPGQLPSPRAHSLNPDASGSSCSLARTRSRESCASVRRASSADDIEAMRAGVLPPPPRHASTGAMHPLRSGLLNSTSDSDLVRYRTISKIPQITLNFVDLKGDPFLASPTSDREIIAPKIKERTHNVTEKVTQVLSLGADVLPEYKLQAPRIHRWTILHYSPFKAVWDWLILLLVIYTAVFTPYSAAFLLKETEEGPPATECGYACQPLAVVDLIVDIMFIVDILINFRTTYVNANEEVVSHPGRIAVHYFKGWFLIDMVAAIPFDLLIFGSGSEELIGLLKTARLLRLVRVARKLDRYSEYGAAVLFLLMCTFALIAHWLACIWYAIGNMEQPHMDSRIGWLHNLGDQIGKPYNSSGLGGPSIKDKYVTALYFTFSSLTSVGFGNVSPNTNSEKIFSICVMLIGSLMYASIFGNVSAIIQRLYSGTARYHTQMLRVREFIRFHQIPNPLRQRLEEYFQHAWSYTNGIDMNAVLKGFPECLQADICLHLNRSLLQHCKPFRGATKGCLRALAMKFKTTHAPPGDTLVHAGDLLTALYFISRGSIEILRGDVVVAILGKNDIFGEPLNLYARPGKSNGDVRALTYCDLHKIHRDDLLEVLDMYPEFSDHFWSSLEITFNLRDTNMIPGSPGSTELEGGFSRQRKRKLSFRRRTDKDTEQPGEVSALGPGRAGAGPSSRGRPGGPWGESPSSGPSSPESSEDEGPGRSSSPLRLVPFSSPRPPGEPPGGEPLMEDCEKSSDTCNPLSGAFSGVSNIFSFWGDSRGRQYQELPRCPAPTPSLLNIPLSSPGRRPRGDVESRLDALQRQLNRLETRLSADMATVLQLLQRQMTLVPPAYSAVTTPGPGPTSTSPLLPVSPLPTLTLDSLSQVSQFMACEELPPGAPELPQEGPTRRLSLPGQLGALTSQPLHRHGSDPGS

SMILES	hERG current change (%, negative = inhibition) at 1uM
CCN1CCN(c2nc(-c3ccccc3)nc3ccccc23)CC1	-30.4%
COc1ccc(-c2cc(-c3cccs3)nc(OC)c2C#N)cc1OC	24.6%
COc1ccc(CCN2CCCC(CN(C)C(=O)c3ccoc3)C2)cc1 (centres unmarked)	-32.6%
Cc1cc(=O)c(C(=O)O)nn1-c1cccc(C(F)(F)F)c1	-78.9%
O=C(CCn1c(=O)c2sccc2n(Cc2cc(=O)n3ccccc3n2)c1=O)NCc1ccco1	-25.1%
Cl.OCCN1CCN(CCOc2ccccc2-c2ccccc2)CC1	6.46%
Cc1ccc(S(=O)(=O)Nc2ccc3c(c2)nc(CCN2CCCCC2)n3C)cc1	-29.7%
CCc1ccc(NC(=O)CSCc2nc(N)nc(Nc3ccccc3CC)n2)cc1	10.9%
Cc1nnsc1C(=O)Nc1ccc(S(=O)(=O)N2CCCC(C)C2)cc1 (centres unmarked)	15.2%
COC(=O)c1ccc(SCc2cnc(Cl)s2)cc1	7.26%
CC(=O)c1cccc(NC(=O)/C(=C\c2ccco2)NC(=O)c2ccco2)c1	-50.7%
COC(=O)c1cc(S(=O)(=O)NCC2CCN(Cc3cccc(F)c3)CC2)c[nH]1	2.87%
Cc1ccc(CN2C3=NCCN3c3ccccc32)cc1.Cl	-23.5%
CSc1ccc(CN2CCN(Cc3ccc([N+](=O)[O-])cc3)CC2)cc1.O=C(O)C(=O)O	-70.5%
CCCCc1n(CC(=O)c2ccc(Cl)cc2)c2ccccc2[n+]1C.[Br-]	10.7%
Cc1cc(OCCN2CCCC2)ccc1[N+](=O)[O-].O=C(O)C(=O)O	7.94%
O/N=C(\COc1ccccc1O)c1ccccc1	-0.796%
CCOC(=O)CCc1c(C)c(C#N)c2nc3ccccc3n2c1-n1ccnc1C	-20.4%
CCc1ccc(CN2CCC(N3CCC(C(=O)N4CCCC4)CC3)CC2)o1	-28.3%
O=C(OCc1cccnc1)C1=Cc2ccccc2OC1	-73%
COc1ccc(-c2csc(N(CCCN(C)C)C(=O)c3ccc(C)cc3)n2)cc1.Cl	-17.2%
O=C(CSc1nnc(-c2ccco2)n1Cc1ccccc1)NC(=O)NCc1ccco1	-15.6%

SMILES	hERG current change (%, negative = inhibition) at 1uM
c1ccc(CN2CCC(Nc3nc(-c4cccnc4)nc4ccccc34)CC2)cc1	-74.6%
COc1cc(OC)cc(C(=O)NCCCN2CCN(CCCNC(=O)c3cc(OC)cc(OC)c3)CC2)c1	-18.8%
Cc1cc(C(C)(C)C)ccc1OCCN(C)C	-15.1%
Cc1cc(CN(C)C(=O)c2ccc(OC3CCN(Cc4ccccn4)CC3)cc2)on1	-2.96%
CC(=O)c1cccc(CN2CCC(CO)(CCOc3ccccc3)CC2)c1	-3.07%
O=S(=O)(Nc1cc(F)ccc1F)c1cccc2nonc12	-61%
O=C(Oc1c(-c2ccco2)oc2ccccc2c1=O)c1cccnc1	16.2%
N=c1c(S(=O)(=O)c2ccc(Cl)cc2)cc2c(=O)n3ccccc3nc2n1CC1CCCO1 (centres unmarked)	6.52%
CC(=O)O.CN(C)Cc1cn(CCC(=O)O)c2ccccc12	10.9%
COc1ccc(/C=N/NC(=O)c2ccc(C)cc2)cc1CN1CCN(c2ccc(F)cc2)CC1	-27%
C/C(CC(=O)Nc1ccc(N(C)C)cc1)=N\NC(=O)c1ccc(C(C)(C)C)cc1	15.5%
Cl.Oc1ccc(Nc2nc(N3CCCC3)c3ccccc3n2)cc1	-62.7%
COc1cc2c(cc1OC)/C(=C/C#N)NC(C)(C)C2	7.09%
OCCC1CN(Cc2ccc3nsnc3c2)CCN1CCc1ccccc1 (centres unmarked)	-73.7%
CN(C)c1ccc(NC(=O)CN2CCN(CC(=O)Nc3ccc(F)cc3)CC2)cc1	-61.1%
Cc1c(C(=O)Nc2nccs2)oc2ccc(F)cc12	14.5%
CCOC(=O)C1(CCOc2ccccc2)CCN(Cc2cc(OC)c3c(c2)OCO3)CC1	-7.24%
COc1ccccc1Nc1nc(N)nc(CN2CCCCC2)n1	-4.26%
CC(C)=CCCC(C)CN1CCC(n2nccc2NC(=O)C2CCCC2)CC1 (centres unmarked)	-50.3%
CCOC(=O)CSc1c(-c2ccc(Cl)cc2)[nH]c2ccccc12	1.02%
COc1ccc(C2C(C(=O)Nc3ccccc3OC)=C(C)Nc3nnnn32)c(OC)c1 (centres unmarked)	7.88%
Cc1cccc(OCC(O)Cn2c(=N)n(CCN3CCCCC3)c3ccccc32)c1.Cl (centres unmarked)	-59.8%

SMILES	hERG current change (%, negative = inhibition) at 1uM
CCC(c1nnnn1CS(=O)(=O)c1ccc(C)cc1)N1CCC(C(N)=O)CC1.Cl (centres unmarked)	-3.7%
CCOC(=O)c1cnc2c(OC)cccc2c1Nc1ccc2c(c1)OCCO2	-3.26%
COc1cccc(CC2(CO)CCCN(Cc3ccc(C)s3)C2)c1 (centres unmarked)	-10.6%
Cc1sc(NC(=O)CCl)c(C(=O)c2ccccc2)c1C	15.1%
COc1ccc(CN2[C@@H](CC(C)=O)c3ccc(/C=C/C(C)=O)cc3S2(=O)=O)cc1	-0.639%
COc1cccc(CN2CCCC(C(=O)c3ccc4c(c3)OCO4)C2)c1O (centres unmarked)	-44.6%
Cn1c(SCCCC(=O)c2ccc(F)cc2)nnc1-c1ccncc1	-38.5%
COc1ccc(CC[NH+](C)CCCN2CC(c3ccccc3)CC2=O)cc1OC.O=C([O-])C(=O)[O-] (centres unmarked)	-61.9%
COc1ccc(CCn2c(=N)c(C(=O)NC3CCCCC3)cc3c(=O)n4ccccc4nc32)cc1	-84.1%
[O-][Cl+3]([O-])([O-])[O-].c1ccc(-c2[nH]c(-c3ccccc3)[n+](CC3CO3)c2-c2ccccc2)cc1 (centres unmarked)	-2.8%
O=S(=O)(Nc1cc(Sc2cccc3cccnc23)c(O)c2ccccc12)c1ccc(F)cc1	13.4%
COc1ccc(C(CCNCc2ccc(N(C)C)cc2)c2ccccc2)cc1 (centres unmarked)	-56.4%
Cc1ccc(CN2C(=O)CN=C(c3ccccc3)c3ccccc32)cc1	2.73%
CN(CC(=O)Nc1c(Cl)cccc1Cl)C(=O)CNC(=O)c1ccco1	8.71%
COc1cccc(NC(=O)CSc2nnc(-c3ccoc3C)n2-c2ccccc2)c1	-17.5%
COc1ccc(CNc2nc3c(c(=O)n(Cc4ccc(Br)cc4)c(=O)n3C)n2C)cc1	-10.5%
COc1ccc(Nc2c3c(nc4ccccc24)CCC3)cc1.Cl	-14.5%
CCOc1ccc(NC(=O)CN2CCN(CC(=O)c3ccc(OC)c(OC)c3)CC2)cc1	-56.3%
O=C(OCc1nnc(-c2ccc(Br)cc2)o1)c1ccco1	-3.17%
CCN(CC)CCNC(C(=O)Nc1cccc(C(C)=O)c1)c1ccccc1.O=C(O)C(=O)O (centres unmarked)	-51.4%
COc1ccc(-c2[nH]ncc2CN2CCC(c3ccncc3)CC2)cc1F	-51.4%
O=C(Nc1nc(-c2ccc3c(c2)OCCO3)cs1)C1CCCC1	8.23%

SMILES	hERG current change (%, negative = inhibition) at 1uM
O=C(Nc1cc(=O)[nH]c2ncnn12)c1ccc(Cl)cc1Cl	-2.66%
COCCCNC(=O)c1ccc2nc(Cc3ccc(OC)cc3)oc2c1	10.8%
CC1CCCCC1NC(=O)COC(=O)c1ccc(N(C)C)cc1 (centres unmarked)	9.14%
COc1cccc(C(=O)C2CCCN(Cc3ccccn3)C2)c1 (centres unmarked)	-0.481%
O=C(Cn1ccc(NC(=O)OCc2ccccc2)nc1=O)NCCCN1CCCC1=O	7.66%
COCCCNC(=O)CCc1nc2cccnc2n1Cc1ccccc1	-11.9%
Cc1onc(-c2ccccc2)c1C(=O)OCc1nnc(-c2ccccc2)o1	5.73%
CC1(C)CC(NC(=O)c2ccc(-c3ccc([N+](=O)[O-])cc3)o2)CC(C)(C)N1	-3.5%
CCOc1ccccc1-n1c(SCC(=O)Nc2nccs2)nnc1-c1ccoc1C	11.5%
Nc1nc(CSc2nnnn2-c2ccc(Cl)cc2)nc(N2CCOCC2)n1	11.5%
COc1ccc(C(=O)NC(=S)Nc2ccc(S(=O)(=O)Nc3cc(OC)nc(OC)n3)cc2)cc1	13.7%
O=C(CN1CCN(S(=O)(=O)N2CCCCC2)CC1)Nc1ccc(Br)cc1	2.87%
Cc1c(O)ccc(NS(=O)(=O)c2ccccc2)c1C	13%
OCCC1CN(Cc2ccn[nH]2)CCN1Cc1ccc(F)c(F)c1 (centres unmarked)	8.07%
O=C(NCC1(N2CCCCC2)CCCCC1)c1cccc(NS(=O)(=O)c2ccccc2)c1	-34%
O=C(NCCNc1ccccc1[N+](=O)[O-])c1cc(F)c(F)cc1Cl	-2.68%
O=C(COc1ccc(F)cc1)Nc1ccc(-n2cnnn2)cc1	-27.2%
Cc1ccc(-c2cc(-c3ccccc3)cc(-c3ccccc3)[n+]2-c2ccccc2)cc1.[O-][Cl+3]([O-])([O-])[O-]	-80.4%
COc1cc(CN2CCC(n3nccc3NC(=O)CCCc3ccccc3)CC2)ccc1O	-5.54%
CN1CCN(c2ccc([N+](=O)[O-])cc2NC(=O)c2cccs2)CC1	-14.2%
